Results as given in PubChem BioAssay AID977607 (Broad Institute, 2014).
The whole screen tested about 1,500 compounds, of which about 460 (31%) were called active. Not shown: some 1% with an inconclusive outcome. The list is a sample of the results. Potency and affinity values are given separately. A number with no mark means an inactive call.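 Rule for the calls: active = curve reaches 40% activation over neutral controls at an AC40 no higher than the top valid tested concentration; inconclusive = no clear call, values can overlap the other calls; inactive = signal moving opposite to the expected increase, and the rest.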

assay: GLuc-reported insulin release enhancers, glucose-stimulated beta cells – cell-based, INS-1E, Gaussia luciferase, luminescence, cherry-pick, set 2, dose response (AID 977607); settings: INS-1E GLuc insulin secretion reporter, 2-3 h, hits give high values; at 35 µM, 100% = signal doubled over neutral wells unless noted;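 note: 0% = median of the plate neutral control wells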

| Structure (SMILES) | max activation |
| --- | --- |
| c1ccc(CCN2CCN=C2Nc2ccccc2)cc1 | -31.5% [at 0.42 µM, 100% = signal doubled over neutral wells] |
| CN(C)C=NC(=O)c1ccc(N2CCN(c3ncc(C(F)(F)F)cc3Cl)CC2)cc1 | -20.4% [at 11 µM, 100% = signal doubled over neutral wells] |
| CN(C)c1nc(=NCc2cccs2)ss1 | -34.9% [at 11 µM, 100% = signal doubled over neutral wells] |
| CCCc1cc(=O)oc2cc(OCC(=O)NC3CCN(Cc4ccccc4)CC3)ccc12 | -23.5% |
| CNC(=O)C1CC(=O)N(c2ccc(OCC(=O)Nc3ccccc3)cc2)C1 (configuration not stated) | -14.9% [at 0.135 µM, 100% = signal doubled over neutral wells] |
| COc1cc2[nH]c3c(Cl)ncnc3c2cc1OC | -29.3% [at 3.8 µM, 100% = signal doubled over neutral wells] |
| CCCn1c(=O)c(C(=O)NCc2ccccc2)c(O)c2ccccc21 | -28% |
| O=C(CCc1nc2ccccc2c(=O)[nH]1)NNC(=O)c1cccc(Cl)c1 | -14.7% [at 0.015 µM, 100% = signal doubled over neutral wells] |
| COc1ccnc(N2CCN(c3cccc(C(F)(F)F)c3)CC2)c1C#N | 81.3% |
| CN(C)CCCN(C(=O)c1ccco1)c1nc2c(F)cccc2s1 | -22.6% [at 0.015 µM, 100% = signal doubled over neutral wells] |
| CCOc1ccc2ccc(OCC)c(/C=N/n3cnnc3)c2c1 | -33.7% |
| Cc1cc2cc(C#N)c(N3CCOCC3)nc2cc1Cl | -10.5% [at 0.015 µM, 100% = signal doubled over neutral wells] |
| O=C1CC(=O)Nc2cc(S(=O)(=O)NCc3cccs3)ccc2N1 | -18.8% [at 0.0016 µM, 100% = signal doubled over neutral wells] |
| COc1ccc(CCN=C(N)NS(=O)(=O)c2ccc(C)c(C)c2)cc1OC | 23.8% [at 0.0016 µM, 100% = signal doubled over neutral wells] |
| COc1ccc(CCNC(=O)C(=O)NN=C2CCCCCCC2)cc1OC | -11.7% [at 0.005 µM, 100% = signal doubled over neutral wells] |
| COc1ccc(CCNc2ccncn2)cc1OC | -13.5% [at 0.0016 µM, 100% = signal doubled over neutral wells] |
| CCOC(=O)c1c(S(=O)(=O)NCCc2ccc(OC)c(OC)c2)c(C)n(C)c1C | -18.5% [at 0.135 µM, 100% = signal doubled over neutral wells] |
| COc1ccc(CCN(C)C(=O)CCNS(=O)(=O)c2ccccc2C(F)(F)F)cc1OC | -10.8% [at 0.135 µM, 100% = signal doubled over neutral wells] |
| COc1ccc(CCNS(=O)(=O)c2ccc(Cl)s2)cc1OC | 28.1% |

| Structure (SMILES) | max activation |
| --- | --- |
| Cc1ccc(NC(=O)[C@@H](Cc2ccccc2)NC(=O)[C@H]2O[C@@H](n3ccc(=O)[nH]c3=O)[C@H](O)[C@@H]2O)cc1C | -17.1% [at 0.015 µM, 100% = signal doubled over neutral wells] |
| COc1ccc(NC(=O)C2CCCN2S(=O)(=O)c2ccc3c(c2)CC(C)N3C(C)=O)cc1OC (configuration not stated) | -19.4% [at 0.005 µM, 100% = signal doubled over neutral wells] |
| COc1cccc(NC(=O)CN(C)C(=O)Cn2[nH]c(=O)c3ccccc3c2=O)c1 | -27.7% [at 1.2 µM, 100% = signal doubled over neutral wells] |
| COc1cc2c(cc1OC)C(CSc1ccccc1C(=O)O)=NC(C)(C)C2 | 30.8% |
| O=C(NCC1(O)CCCCC1)C1CCC(=O)N(Cc2ccccc2F)C1 (configuration not stated) | -16.4% |
| CN(C(=O)COC(=O)c1cccs1)c1ccccc1 | -16.8% [at 0.0016 µM, 100% = signal doubled over neutral wells] |
| CCOC(=O)c1sc(NC(C)=O)nc1-c1ccccc1 | -16.3% [at 0.046 µM, 100% = signal doubled over neutral wells] |
| Cc1cc(C(F)F)n2ncc(C(=O)NCc3ccc(F)cc3)c2n1 | -18% [at 1.2 µM, 100% = signal doubled over neutral wells] |
| O=C(Nc1cccnc1)c1cnn2c(C(F)F)cc(C3CC3)nc12 | 30.2% [at 11 µM, 100% = signal doubled over neutral wells] |
| CC(=O)Nc1cc(-c2ccc(N3CCN(C)CC3)cc2)cn2c(-c3cccc(C(=O)N(C)C)c3)cnc12 | -24% [at 0.046 µM, 100% = signal doubled over neutral wells] |
| COc1ccc(-c2cc(NC=O)c3ncc(-c4ccc(OC)c(OC)c4)n3c2)cc1 | 90% [at 3.8 µM, 100% = signal doubled over neutral wells] |
| COc1ccc(CNC(=O)CN2C(=O)NC3(CCCCCC3)C2=O)cc1 | -13.8% [at 0.005 µM, 100% = signal doubled over neutral wells] |
| CCC(O)c1nc2ccccc2n1CCc1ccccc1 (configuration not stated) | -18.7% [at 0.005 µM, 100% = signal doubled over neutral wells] |
| CCOC(=O)c1nc2nc(-c3cccs3)cc(C(F)(F)F)n2n1 | -16% [at 0.135 µM, 100% = signal doubled over neutral wells] |
| CC1Cc2ccccc2N1C(=S)NC(=O)c1cccc(Br)c1 (configuration not stated) | -15.5% [at 0.005 µM, 100% = signal doubled over neutral wells] |
| Cc1c(Cc2ccccc2)sc(NC(=O)C(C)(C)C)c1C(N)=O | -18.8% [at 0.015 µM, 100% = signal doubled over neutral wells] |
| COc1ccc(/C(C)=N/Nc2ccc(C(=O)O)cc2)cc1OC | 24.3% |
| COc1ccc(C(=O)/C=C2\NCCc3cc(OC)c(OC)cc32)cc1OC | 24% |
| C=CCN1C(=O)c2n[nH]c(COC)c2C1c1ccc(F)cc1 (configuration not stated) | -25.3% [at 0.015 µM, 100% = signal doubled over neutral wells] |

| Structure (SMILES) | max activation |
| --- | --- |
| Cc1cc(=O)oc2c3c(cc(OCC(=O)NC(C)C)c12)OC(C)(C)CC3 | 34% [at 0.42 µM, 100% = signal doubled over neutral wells] |
| CC(=O)Nc1ccc(-c2ccnc3c2CC(C)(C(=O)Nc2cccc(OC(F)(F)F)c2)O3)cc1 (configuration not stated) | -44.4% |
| Nn1c(-c2ccccc2)cc(-c2ccccc2)cc1=O | 27.3% |
| CNc1nc(OCC#N)nc(N2CCCCC2)n1 | 25% |
| COc1ccc(C(=O)N2CCc3cc(OC)c(OC)cc3C2c2ccc(OC)c(OC)c2)cc1OC (configuration not stated) | 24.4% [at 0.005 µM, 100% = signal doubled over neutral wells] |
| COc1cc2c(cc1OC)CN(C(=O)Cc1ccccc1)CC2 | -21.2% |
| Cc1ccccc1SC1CCN(C(=O)C2CCC(=O)N(C3CC3)C2)CC1 (configuration not stated) | -25.3% |
| CCOc1ccc(OCCC(=O)N(CC)CC(=O)NCc2cccs2)cc1 | -21% [at 11 µM, 100% = signal doubled over neutral wells] |
| O=C(CC(NC(=O)c1ccccc1)c1ccccc1)Nc1cccc2ccccc12 (configuration not stated) | -27.5% |
| Nc1[nH]c(C(=O)c2ccccc2)c(-c2c(F)cccc2F)c1C(=O)c1ccc(Cl)c(Cl)c1 | 53.9% |
| C#Cc1cccc(-n2nnc(C(=O)OC)c2-c2ccccc2)c1 | -13.8% [at 0.42 µM, 100% = signal doubled over neutral wells] |
| COC(=O)C1=C(C)NC(=S)NC1c1ccc(OC)cc1 (configuration not stated) | -18.4% [at 0.135 µM, 100% = signal doubled over neutral wells] |
| COc1ccc(CCC(=O)NC2CCC(C)CC2)cc1 (configuration not stated) | -13.6% [at 0.135 µM, 100% = signal doubled over neutral wells] |
| c1ccc2c(NCC3CCCO3)nc(N3CCCCC3)nc2c1 (configuration not stated) | -16.1% [at 3.8 µM, 100% = signal doubled over neutral wells] |
| CC1=CC(c2ccccc2)n2nc(NC(=O)CCC(=O)O)nc2N1 (configuration not stated) | -12.8% [at 1.2 µM, 100% = signal doubled over neutral wells] |
| CC(=O)c1ccc(OCC(=O)N(C2CCCCC2)C2CCS(=O)(=O)C2)cc1 (configuration not stated) | -11% [at 0.0016 µM, 100% = signal doubled over neutral wells] |
| CCN(Cc1ccccc1)S(=O)(=O)c1ccc(C(=O)Nc2nnc(C)o2)cc1 | 39.3% [at 3.8 µM, 100% = signal doubled over neutral wells] |
| CN(C)CCCN(C(=O)CCOc1ccccc1)c1nc2ccc(F)cc2s1 | -14.1% [at 0.015 µM, 100% = signal doubled over neutral wells] |
| COc1cc2c(cc1OC)CN(C(=O)CNS(=O)(=O)c1ccc(C)c(C)c1)CC2 | 13.4% [at 11 µM, 100% = signal doubled over neutral wells] |
